PubChem BioAssay (EPA / NIEHS)
Active and inactive are the calls of the source. The calls were made as follows: active = hit-call score of the fitted dose curve at least 0.9, where 1 is the maximum; inactive = score below 0.9.

Key:
[1] = read-out: Intercellular Adhesion Molecule 1 (ICAM1), ICAM1 (gene 3383); experiment: BSK_3C_ICAM1: BioMAP Diversity Plus: 3C Assay for Intercellular Adhesion Molecule 1 (ICAM1) Biomarker Activity (AID 2283003); settings: primary human endothelial cells (HUVEC); actives raise or lower the signal
Procedure, shortened: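 Primary human umbilical vein endothelial cells in the BioMAP 3C system were exposed to chemicals for 24 h, then ICAM-1 was quantified by ELISA. Activity was fitted bidirectionally against the DMSO negative control baseline.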

[2] = BSK_3C_Proliferation: Cell Proliferation Assessment in the BioMAP Diversity Plus: 3C Assay (AID 2283006); settings: primary human endothelial cells (HUVEC);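 as to AC50: potency may reflect either rise or fall in cell number versus DMSO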
Procedure, shortened: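 Human umbilical vein endothelial cells were grown sub-confluent and exposed to chemical for 48 h, then fixed with 10% TCA and stained with 0.1% sulforhodamine B; absorbance at 560 nm gave relative cell number, fitted bidirectionally against DMSO baseline.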

[3] = read-out: E-selectin (Homo sapiens) (UniProt P16581); experiment: BSK_3C_Eselectin: BioMAP Diversity Plus: 3C Assay for Eselectin Biomarker Activity (AID 2283015); settings: primary human endothelial cells (HUVEC); actives raise or lower the signal
Procedure, shortened: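 Primary human umbilical vein endothelial cells (3C system) were dosed with chemical and cell-surface E-selectin measured by ELISA 24 h later. Bidirectional curve fitting used DMSO as negative control and baseline.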

[4] = read-out: Matrix Metallopeptidase 1 (MMP1), MMP1 (gene 4312); experiment: BSK_BE3C_MMP1: BioMAP Diversity Plus: BE3C Assay for Matrix Metallopeptidase 1 (MMP1) Biomarker Activity (AID 2283024); settings: primary human bronchial epithelial cells; actives raise or lower the signal
Procedure, shortened: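 Primary human bronchial epithelial cells were dosed with test chemicals, and MMP1 levels were measured by ELISA 24 h later. Data were fitted bidirectionally against DMSO as the negative control and activity baseline.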

[5] = BSK_BE3C_SRB: Viability Assessment in the BioMAP Diversity Plus: BE3C Assay (AID 2283028); settings: primary human bronchial epithelial cells
Procedure, shortened: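 Human primary bronchial epithelial cells were exposed to test chemicals for 24 h. Total protein in parallel cultures was then measured by staining with 0.1% sulforhodamine B after 10% TCA fixation, with absorbance read at 560 nm. Activity was fitted bidirectionally against DMSO.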

[6] = read-out: Thrombomodulin, THBD (gene 7056); experiment: BSK_3C_Thrombomodulin: BioMAP Diversity Plus: 3C Assay for Thrombomodulin Biomarker Activity (AID 2283029); settings: primary human endothelial cells (HUVEC); actives raise or lower the signal
Procedure, shortened: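 Primary human umbilical vein endothelial cells (3C system) were exposed to chemical for 24 h, then thrombomodulin levels were measured by ELISA. Activity was fitted bidirectionally against the DMSO negative control as baseline.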

[7] = read-out: Human Leukocyte Antigen - DR isotype (HLADR), HLA-DRA (gene 3122); experiment: BSK_BE3C_HLADR: BioMAP Diversity Plus: BE3C Assay for Human Leukocyte Antigen - DR isotype (HLADR) Biomarker Activity (AID 2283032); settings: primary human bronchial epithelial cells; actives raise or lower the signal
Procedure, shortened: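 Human primary bronchial epithelial cells in the BE3C system were exposed to chemicals for 24 h, after which HLA-DR levels were quantified by ELISA. Activity was fitted bidirectionally, gain or loss of signal, against DMSO as negative control and baseline.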

[8] = read-out: Vascular cell adhesion molecule 1 (VCAM1), VCAM1 (gene 7412); experiment: BSK_4H_VCAM1: BioMAP Diversity Plus: 4H Assay for Vascular cell adhesion molecule 1 (VCAM1) Biomarker Activity (AID 2283033); settings: primary human endothelial cells (HUVEC); actives raise or lower the signal
Procedure, shortened: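 Primary human umbilical vein endothelial cells were exposed to chemicals for 24 h, after which VCAM-1 was quantified by ELISA. Responses were fitted bidirectionally against DMSO as negative control and activity baseline.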

[9] = read-out: Interferon-gamma inducible Protein 10 (IP10), CXCL10 (gene 3627); experiment: BSK_BE3C_IP10: BioMAP Diversity Plus: BE3C Assay for Interferon-gamma inducible Protein 10 (IP10) Biomarker Activity (AID 2283034); settings: primary human bronchial epithelial cells; actives raise or lower the signal
Procedure, shortened: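 Human primary bronchial epithelial cells were exposed to chemicals for 24 hours, after which IP-10 levels were measured by ELISA. Data were fitted bidirectionally against DMSO, which served as the negative control and activity baseline.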

[10] = read-out: Urokinase-type plasminogen activator receptor (uPAR), PLAUR (gene 5329); experiment: BSK_BE3C_uPAR: BioMAP Diversity Plus: BE3C Assay for Urokinase-type plasminogen activator receptor (uPAR) Biomarker Activity (AID 2283039); settings: primary human bronchial epithelial cells; actives raise or lower the signal
Procedure, shortened: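 Primary human bronchial epithelial cells were dosed with chemical and harvested 24 h later; uPAR was quantified by ELISA. Activity was fitted bidirectionally against DMSO as negative control and baseline.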

[11] = read-out: Interleukin-6 (IL6), IL6 (gene 3569); experiment: BSK_CASM3C_IL6: BioMAP Diversity Plus: CASM3C Assay for Interleukin-6 (IL6) Biomarker Activity for (AID 2283040); settings: primary human coronary artery smooth muscle cells; actives raise or lower the signal
[12] = read-out: Interleukin-8 (IL8), CXCL8 (gene 3576); experiment: BSK_CASM3C_IL8: BioMAP Diversity Plus: CASM3C Assay for Interleukin-8 (IL8) Biomarker Activity (AID 2283042); settings: primary human coronary artery smooth muscle cells; actives raise or lower the signal;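 also: IL-8 protein level quantified by ELISA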
[13] = read-out: Human Leukocyte Antigen - DR isotype (HLADR), HLA-DRA (gene 3122); experiment: BSK_CASM3C_HLADR: BioMAP Diversity Plus: CASM3C Assay for Human Leukocyte Antigen - DR isotype (HLADR) Biomarker Activity (AID 2283043); settings: primary human coronary artery smooth muscle cells; actives raise or lower the signal;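 also: cell-surface HLA-DR protein level quantified by ELISA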
[14] = read-out: Monocyte Chemoattractant Protein-1 (MCP1), CCL2 (gene 6347); experiment: BSK_CASM3C_MCP1: BioMAP Diversity Plus: CASM3C Assay for Monocyte Chemoattractant Protein-1 (MCP1) Biomarker Activity (AID 2283046); settings: primary human coronary artery smooth muscle cells; actives raise or lower the signal;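 also: MCP-1 level quantified by ELISA 24 h after dosing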
[15] = BSK_CASM3C_Proliferation: Cell Proliferation Assessment in the BioMAP Diversity Plus: CASM3C Assay (AID 2283047); settings: primary human coronary artery smooth muscle cells;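 also: sulforhodamine B total protein stain as relative cell number at 560 nm; sub-confluent cells exposed 48 h before staining; fitted both ways against DMSO so gain or loss of cell number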
[16] = read-out: serum amyloid A (SAA), SAA1 (gene 6288); experiment: BSK_CASM3C_SAA: BioMAP Diversity Plus: CASM3C Assay for serum amyloid A (SAA) Biomarker Activity (AID 2283049); settings: primary human coronary artery smooth muscle cells; actives raise or lower the signal;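 also: SAA protein level quantified by ELISA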
[17] = read-out: Tissue Factor, F3 (gene 2152); experiment: BSK_CASM3C_TissueFactor: BioMAP Diversity Plus: CASM3C Assay for Tissue Factor Biomarker Activity (AID 2283052); settings: primary human coronary artery smooth muscle cells; actives raise or lower the signal;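 also: cell surface tissue factor protein level read by ELISA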
[18] = read-out: Interferon-gamma inducible Protein 10 (IP10), CXCL10 (gene 3627); experiment: BSK_hDFCGF_IP10: BioMAP Diversity Plus: hDFCGF Assay for Interferon-gamma inducible Protein 10 (IP10) Biomarker Activity (AID 2283053); settings: primary human foreskin fibroblasts; actives raise or lower the signal
Procedure, shortened: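 Human foreskin fibroblast primary cells (hDFCGF system) were dosed with chemical and assayed at 24 h; IP-10 measured by ELISA. Activity fitted bidirectionally relative to DMSO negative control as baseline.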

[19] = read-out: Urokinase-type plasminogen activator receptor (uPAR), PLAUR (gene 5329); experiment: BSK_CASM3C_uPAR: BioMAP Diversity Plus: CASM3C Assay for Urokinase-type plasminogen activator receptor (uPAR) Biomarker Activity (AID 2283054); settings: primary human coronary artery smooth muscle cells; actives raise or lower the signal;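 also: cell-surface uPAR protein level quantified by ELISA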
[20] = read-out: Collagen III, COL3A1 (gene 1281); experiment: BSK_hDFCGF_CollagenIII: BioMAP Diversity Plus: hDFCGF Assay for Collagen III Biomarker Activity (AID 2283056); settings: primary human foreskin fibroblasts; actives raise or lower the signal
Procedure, shortened: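 Human foreskin primary fibroblasts were exposed to test chemicals for 24 h, after which collagen III was quantified by ELISA. Activity was fitted bidirectionally against DMSO as negative control and baseline.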

Measured: AC50

Chain of E-selectin (Homo sapiens) (P16581 whole entry, looked up): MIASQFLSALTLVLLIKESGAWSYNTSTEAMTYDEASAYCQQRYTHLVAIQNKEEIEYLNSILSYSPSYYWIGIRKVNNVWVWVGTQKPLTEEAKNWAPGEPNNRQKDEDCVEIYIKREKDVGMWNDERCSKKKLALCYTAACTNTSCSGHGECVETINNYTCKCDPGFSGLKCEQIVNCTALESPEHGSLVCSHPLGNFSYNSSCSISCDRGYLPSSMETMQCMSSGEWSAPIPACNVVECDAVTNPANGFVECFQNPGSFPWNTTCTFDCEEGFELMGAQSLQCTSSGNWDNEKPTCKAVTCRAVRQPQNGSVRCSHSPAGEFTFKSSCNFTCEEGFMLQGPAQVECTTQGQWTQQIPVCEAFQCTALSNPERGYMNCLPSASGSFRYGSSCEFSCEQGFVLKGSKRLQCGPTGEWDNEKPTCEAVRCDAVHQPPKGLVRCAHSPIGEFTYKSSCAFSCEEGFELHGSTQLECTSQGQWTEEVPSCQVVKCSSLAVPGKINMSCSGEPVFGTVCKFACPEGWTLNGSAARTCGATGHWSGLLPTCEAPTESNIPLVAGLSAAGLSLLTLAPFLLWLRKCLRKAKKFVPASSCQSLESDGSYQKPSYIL

C=CC(=O)OCC(CC)CCCC (centres undefined)
inactive: [1] | [3] | [4] | [5] | [7] | [9] | [10] | [11] | [12] | [13] | [14] | [15] | [16] | [17] | [19]
active: [2] 27.6 µM | [6] 3.97 µM | [8] 0.159 µM | [18] 27.6 µM | [20] 20 µM

O=[N+]([O-])O
inactive: [1] | [2] | [3] | [4] | [5] | [6] | [7] | [8] | [9] | [10] | [11] | [12] | [13] | [14] | [15] | [16] | [17] | [18] | [19] | [20]

O=c1[nH]c(Cl)c(Cl)cc1Cl
inactive: [1] | [2] | [3] | [4] | [5] | [6] | [7] | [8] | [9] | [10] | [11] | [12] | [13] | [14] | [15] | [16] | [17] | [18] | [19] | [20]

Cc1ccc(OP(=O)(Oc2ccc(C)cc2)Oc2ccc(C)cc2)cc1 (tested in a mixture with another compound)
inactive: [1] | [3] | [5] | [7] | [8] | [9] | [11] | [12] | [13] | [14] | [15] | [16] | [17] | [18]
active: [2] 7.47 µM | [4] 3.35 µM | [6] 3.59 µM | [10] 4.16 µM | [19] 1.11 µM | [20] 12.9 µM

Oc1cc(Cl)ccc1Cl
inactive: [1] | [2] | [3] | [4] | [5] | [6] | [7] | [8] | [9] | [10] | [11] | [12] | [13] | [14] | [15] | [16] | [17] | [18] | [19] | [20]

Nc1ccc(-c2ccc(N)c(N)c2)cc1N
inactive: [1] | [2] | [4] | [5] | [6] | [7] | [8] | [9] | [10] | [11] | [12] | [14] | [15] | [16] | [18] | [19]
active: [3] 8.29 µM | [17] 11.3 µM | [20] 20 µM

O=C(CCl)c1ccccc1
active: [1] 7.82 µM | [2] 6.81 µM | [3] 6.97 µM | [7] 30.4 µM | [8] 3.54 µM | [9] 29.9 µM | [11] 12.7 µM | [12] 11.2 µM | [13] 6.84 µM | [14] 12.5 µM | [15] 2.44 µM | [16] 14.6 µM | [18] 4.64 µM | [19] 10.4 µM | [20] 4.85 µM
inactive: [4] | [5] | [6] | [10] | [17]

O=S(=O)(c1ccccc1)c1ccccc1
inactive: [1] | [2] | [3] | [4] | [5] | [6] | [7] | [8] | [9] | [10] | [11] | [12] | [13] | [14] | [15] | [16] | [17] | [18] | [19] | [20]

COC(C)(C)CCC[C@H](C)C/C=C/C(C)=C/C(=O)OC(C)C
inactive: [5] | [6] | [10] | [11] | [12] | [14] | [16]
active: [1] 30.4 µM | [2] 26 µM | [3] 28.7 µM | [4] 20 µM | [7] 18.5 µM | [8] 31.6 µM | [9] 20 µM | [13] 20 µM | [15] 17.2 µM | [17] 20 µM | [18] 33.7 µM | [19] 31.2 µM | [20] 16.6 µM

CC(C)CCCCCCCOC(=O)c1ccccc1C(=O)OCCCCCCCC(C)C
inactive: [1] | [2] | [3] | [4] | [5] | [6] | [7] | [8] | [9] | [10] | [11] | [12] | [13] | [14] | [15] | [16] | [17] | [18] | [19] | [20]

COc1ccc(CO)cc1
inactive: [1] | [2] | [3] | [4] | [5] | [6] | [7] | [8] | [9] | [10] | [11] | [12] | [13] | [14] | [15] | [16] | [17] | [18] | [19] | [20]

CC(C)(C)C(O)C(Oc1ccc(-c2ccccc2)cc1)n1cncn1 (centres undefined)
inactive: [1] | [4] | [5] | [6] | [7] | [10] | [12] | [18]
active: [2] 31 µM | [3] 29.9 µM | [8] 31.5 µM | [9] 6.71 µM | [11] 30.9 µM | [13] 31.3 µM | [14] 29.2 µM | [15] 26.3 µM | [16] 20 µM | [17] 14.4 µM | [19] 29 µM | [20] 24.9 µM

CC(=O)/C=C/c1ccccc1
inactive: [1] | [3] | [4] | [5] | [6] | [8] | [9] | [10] | [11] | [12] | [13] | [15] | [16] | [17] | [18] | [19] | [20]
active: [2] 23.2 µM | [7] 3.97 µM | [14] 0.104 µM

CCc1cc(C)cc(CC)c1-c1c(OC(=O)C(C)(C)C)n2n(c1=O)CCOCC2
inactive: [1] | [2] | [4] | [5] | [6] | [9] | [10] | [11] | [12] | [14] | [18] | [19] | [20]
active: [3] 5.7 µM | [7] 3.97 µM | [8] 9.41 µM | [13] 3.97 µM | [15] 20 µM | [16] 0.0822 µM | [17] 8.26 µM
